High-throughput results from PubChem BioAssay.
CatB mix inh: inhibitors of human cathepsin B in compound mixtures; P07858; Purified cathepsin B, AMC dipeptide fluorescence; inhibition, %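 (ten-compound pools at 5 µM per compound and 50 µM total)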; 62,000 tested, 0.06% active; AID 488; in the data active = inhibition above about 22%, passing the limit was not always enough; inconclusive = no clear call, values can overlap the other calls;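 also: 0% = enzyme without compound and 100% = no enzyme blank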
CatS inh: inhibitors of human cathepsin S | P25774 | recombinant cathepsin S, AMC dipeptide fluorescence, pooled mixtures | 62,000 tested, 0.06% active | inhibition, %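 (tested at 5 µM per compound within 10-compound mixtures)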; in the data active = inhibition above about 32%, passing the limit was not always enough; inconclusive = no clear call, values can overlap the other calls;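 also: 0% = enzyme without compound and 100% = blank without enzyme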
CatG inh: blocks human cathepsin G enzyme activity; P08311; purified enzyme, AMC-tetrapeptide fluorescence, pooled mixtures; AID 581; 62,000 tested, 0.2% active; inhibition, % at 5 µM (by protocol);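 active = inhibition above 20% in each of the two mixture wells holding the compound; inactive = inhibition of 20% or less in either well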;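 also: 0% = enzyme control without mixture and 100% = blank lacking enzyme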
Target sequence (P08311 21-244 limits assumed): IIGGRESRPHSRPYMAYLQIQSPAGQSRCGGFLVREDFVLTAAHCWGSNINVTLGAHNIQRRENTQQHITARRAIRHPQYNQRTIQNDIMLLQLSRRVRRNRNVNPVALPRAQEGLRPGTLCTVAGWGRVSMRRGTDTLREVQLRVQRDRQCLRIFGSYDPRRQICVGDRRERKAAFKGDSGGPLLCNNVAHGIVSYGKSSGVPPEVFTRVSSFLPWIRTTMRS
CatB block: human cathepsin B inhibition. P07858. purified cathepsin B, fluorogenic substrate, fluorescence. inhibition, %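 (tested at 10 µM)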. 63,000 tested, 0.1% active; in the data active = inhibition above about 21%;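 also: 0% = enzyme with no compound and 100% = no enzyme blank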
C1s inh: blocks human complement C1s protease activity. purified C1s, fluorogenic AMC substrate, pooled mixtures. mean inhibition % of two 10-compound mixtures (active compounds read high), % at 5 µM (by protocol). 62,000 tested, 0.16% active. AID 538;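 active = inhibition above 20% in each of the two 10-compound mixture wells holding the compound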;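 also: 0% = enzyme wells lacking compound mixture and 100% = no-enzyme blank wells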
CatL block: inhibitors of human cathepsin L; 58,000 tested, 0.17% active; P07711; purified cathepsin L, fluorogenic substrate, fluorescence; inhibition, %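 (tested at 10 µM)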; in the data active = inhibition above about 45%;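 also: 0% = enzyme with no compound and 100% = no enzyme blank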
Target sequence (P07711 114-288 limits assumed): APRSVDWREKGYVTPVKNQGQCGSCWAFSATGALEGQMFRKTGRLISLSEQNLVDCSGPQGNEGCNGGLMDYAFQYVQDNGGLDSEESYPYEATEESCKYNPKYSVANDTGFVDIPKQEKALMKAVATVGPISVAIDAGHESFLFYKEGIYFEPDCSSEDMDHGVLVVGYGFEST
Target sequence (P07711 292-333 limits assumed): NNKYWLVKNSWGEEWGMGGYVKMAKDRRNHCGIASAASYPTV
Numbers without * were called inactive; ? = inconclusive; . = no result shown. An excerpt weighted towards active compounds, which were near 0.54% of everything screened.

SMILES	CatB mix inh	CatS inh	CatG inh	CatB block	C1s inh	CatL block
O=C(CCN1CCc2ccccc2CC1)c1ccc2c(c1)OCCO2	1.2	16.0	8.2	-1.1	-30.3	6.7
Cc1ccc(C(C)C)c(OCc2nc(-c3nonc3N)no2)c1	8.2	-2.0	8.7	21.8*	-8.3	.
COc1ccc(CNC(=O)c2cc(-c3ccc(OC)c(OC)c3)on2)cc1	7.1	17.0	31.7*	8.1	22.4*	-3.8
CCN1CCCC1CNC(=O)c1nn(-c2ccc(C)cc2)c(=O)c2c1c1ccccc1n2C (stereo not drawn)	4.4	-5.5	0.8	-6.6	-29.1	-10.1
Nc1nonc1-c1nc2ccccc2n1CC(=O)NC1CCCC1	17.9	-4.4	9.8	13.9	8.0	30.9
COc1ccc(-n2nnc3c(SCC(=O)N4CCN(c5ccccc5)CC4)ncnc32)cc1	-2.8	-2.4	9.2	0.4	9.4	20.5
CN(C)/C=C1\C(=O)c2ccc(N(C)C)nc2CC1c1ccccc1 (stereo not drawn)	1.5	-6.6	6.8	-2.1	4.9	-7.5
CCN1C(=O)c2ccc(-c3nc4ccccc4c(=O)o3)cc2C1=O	1.8	12.5	38.8*	0.7	12.1	-1.6
CCOc1cccc2cc(-c3csc(NC(=O)CCC(=O)N4CCN(C)CC4)n3)c(=O)oc12	4.8	-2.4	10.0	-0.1	9.2	-1.6
CN(C)CCNC(=O)c1cc2c(=O)n(C)c3ccccc3c2n1C	1.8	82.3*	7.3	2.5	0.8	17.3
Cc1nc2ccc(C(=O)O)cc2c2c1CC(C)S2 (stereo not drawn)	6.1	5.4	13.0	6.2	11.3	-29.4
Cn1c(=O)c(=O)n(C)c2cc(S(=O)(=O)N3CCCCCC3)ccc21	46.4*	-5.0	19.1	-7.8	19.2	-5.1
O=c1[nH]c(CN2CCc3ccccc3C2)nc2ccccc12	1.9	-1.7	48.1*	-2.1	8.8	-0.8
Cc1noc(C)c1COC(=O)c1ccccc1NC(=O)Cc1ccccc1	5.1	5.8	29.9	1.8	35.1*	-5.3
Nc1nonc1-c1nc2ccccc2[nH]1	52.0*	2.1	-2.3	18.1	9.4	40.8
COc1ccc(-c2cc(C(=O)NCc3ccccc3)no2)cc1OC	6.3	-1.4	11.0	-3.5	-10.7	-2.2
Cc1cccc(-n2nnc(C(=O)Nc3ccc(F)cc3)c2N)c1	2.0	-7.1	50.8*	-0.4	25.1	1.1
CCN(CC)CCNC(=O)c1cc2c(=O)n(C)c3ccccc3c2n1C	-2.0	47.6*	-5.7	8.2	-9.2	23.1
Cc1ccc(S(=O)(=O)n2nc(OC(=O)c3cccs3)cc2N)cc1	46.8*	4.1	32.8*	63.6*	29.3*	-7.4
COc1ccc(Nc2nc(C)c3ccccc3n2)cc1	3.4	-2.6	-1.4	-6.6	0.2	-6.5
CCn1c(SCC(=O)c2c(N)n(C)c(=O)n(C)c2=O)nc2sc(C)c(C)c2c1=O	30.2	15.6	4.5	-0.7	33.4*	16.6
COC(=O)c1ccc(OC(=O)c2ccco2)cc1	1.3	-5.6	5.5	-0.5	34.1*	-10.1
CCC(=O)Oc1ccc(C(CC)C(CC)c2ccc(OC(=O)CC)cc2)cc1 (stereo not drawn)	4.3	-4.7	8.8	2.4	22.5*	5.9
Cc1noc(/C=C/N(C)C)c1S(=O)(=O)N1CCCC(C(=O)NCc2ccccc2Cl)C1 (stereo not drawn)	1.4	6.6	9.6	2.7	20.9	.
O=C(Nc1ccc(OC(=O)c2ccco2)cc1)c1ccco1	2.1	12.2	0.2	3.4	29.7	2.9
SMILES	CatB mix inh	CatS inh	CatG inh	CatB block	C1s inh	CatL block
C=CCn1c(O)c(CN2CCOCC2)c(C)c(C#N)c1=O	-1.4	4.1	-1.8	-2.7	3.0	103.4*
Cn1c(=O)c2c(-c3ccccc3)n(Cc3cccnc3)cc2n(C)c1=O	3.3	-4.4	13.9	-1.1	18.2	11.5
Nc1cc(OC(=O)c2ccco2)nn1S(=O)(=O)c1ccc(F)cc1	59.6*	-3.3	3.3	61.2*	7.9	7.9
CCC(C)(C)n1nnnc1CN(Cc1cc2cc(OC)c(OC)cc2[nH]c1=O)C1CCCC1	2.9	0.2	6.6	1.9	0.5	-10.8
Cc1ccc(S(=O)(=O)n2nc(OC(=O)c3ccco3)cc2N)cc1	59.2*	19.2	19.8	76.1*	20.2	12.0
Cc1cc2oc3c(c(=O)c2cc1C)C(c1ccc(C(C)C)cc1)N(CCCN1CCOCC1)C3=O (stereo not drawn)	0.6	1.6	7.1	-0.9	-0.2	.
COc1ccc2nc(COC(=O)c3ccco3)c(C(C)=O)[n+]([O-])c2c1	2.8	-5.8	-0.2	-0.7	5.2	-3.5
CC1CCCN(C(=O)Cn2c(-c3nonc3N)nc3ccccc32)C1 (stereo not drawn)	5.6	-0.6	7.3	5.8	11.7	17.8
CCOc1ccccc1N(CC(=O)N1CCOCC1)S(=O)(=O)c1ccc(SC)cc1	4.4	15.5	9.7	-0.6	8.8	10.1
CCc1ccc(-c2cn(-c3nc(C)cc(C)n3)c(=N)o2)cc1	5.1	18.9	7.6	5.1	51.9*	9.8
Cc1ccc(NC(=O)Cc2nn(C)c(=O)c3ccccc23)cc1F	5.7	13.4	20.6*	6.4	22.9	18.8
CCOC(=O)N1CC=C2C(C#N)=C(N)C(C#N)(C#N)[C@H](c3ccc(OCC)c(OCC)c3)[C@H]2C1	-0.7	22.1	0.3	0.2	-6.9	32.8
O=C(NCCCn1ccnc1)c1noc2c1CCc1ccccc1-2	3.2	10.5	95.0*	4.7	17.4	25.7
CN1CC2(Cc3c1ccc1ccccc31)C(=O)OC(C)(C)OC2=O	-5.8	-6.8	42.0*	-0.3	-36.0	-4.2
COc1cc2c(C#N)c(N3CCN(c4ccccc4OC)CC3)nc(N)c2c(N)n1	5.3	0.0	-9.5	0.1	-13.8	-224.8
Cn1c(=O)n(C)c2cc(S(=O)(=O)N3CCOCC3)ccc21	5.6	13.2	7.5	6.0	11.1	9.9
COc1ccc(S(=O)(=O)NC(CC(=O)N2CCc3ccccc32)c2ccco2)cc1 (stereo not drawn)	0.2	6.1	1.7	0.1	3.0	49.0*
CC(Sc1ccc2nnc(-c3ccc(F)cc3)n2n1)C(=O)O (stereo not drawn)	4.2	16.8	2.9	8.8	-0.2	54.0*
Cc1ccc(-c2nnc3ccc(SC(C)C(=O)O)nn23)cc1 (stereo not drawn)	0.9	11.3	11.5	6.8	-1.7	3.0
COc1ccc(NC(=O)c2cc(-c3ccccc3OC)on2)cc1	37.9	-13.9	18.3	-8.0	22.8	-4.7
Cc1cc(NC(=O)CN2CCN(c3ccccc3F)CC2)nc2c1c(=O)oc1ccccc12	2.9	-1.6	8.8	4.0	12.4	13.9
CCOC(=O)C1(CC)NC(c2cccc(F)c2)C2C(=O)N(CC)C(=O)C21 (stereo not drawn)	-11.4	6.1	10.2	0.3	0.9	8.7
Cc1cc(=O)[nH]c(SCc2cc(=O)n3nc(C)sc3n2)n1	1.7	3.1	1.4	2.5	-2.7	.
Nc1nonc1C(=O)OCC(=O)N1CCOCC1	7.7	0.0	-0.3	30.6*	-3.6	7.7
COc1ccccc1-c1cc(C(=O)Nc2cccnc2)no1	-2.7	-4.7	33.8*	-0.4	3.0	-2.5
O=C(CN1CCN(C(=O)c2ccccc2F)CC1)Nc1ccc(Br)cc1	5.8	-5.2	31.0	1.1	14.1	2.1
